Results published in ChEMBL document CHEMBL3433997, “St. Jude Leishmania screening dataset” (2016).

Columns and labels:
Type in all cases: functional
[1] = target: Solute carrier family 2, facilitated glucose transporter member 1 (Homo sapiens) (UniProt P11166); assay: ST_JUDE_LEISH: Cytotoxicity at 2uM final concentration against transgenic Leishmania Mexicana promastigotes LmGLUT1 that are glucose transport deficient and complemented with the human glucose transporter GLUT1. Activity is measured by DNA content using SYBR green in vitro
[2] = target: Hexose transporter 1 (Plasmodium falciparum) (UniProt O97467); assay: ST_JUDE_LEISH: Cytotoxicity at 2uM final concentration against transgenic Leishmania Mexicana promastigotes LmPfHT that are glucose transport deficient and complemented with the Plasmodium falciparum hexose transporter. Activity is measured by DNA content using SYBR green in vitro
[3] = target: Glucose transporter (Leishmania mexicana) (UniProt O61059); assay: ST_JUDE_LEISH: Cytotoxicity at 2uM final concentration against transgenic Leishmania Mexicana promastigotes LmGT2 that are glucose transport deficient and complemented with the L. Mexicana glucose transporter 2. Activity is measured by DNA content using SYBR green in vitro

Chain of Solute carrier family 2, facilitated glucose transporter member 1 (Homo sapiens) (P11166 whole entry): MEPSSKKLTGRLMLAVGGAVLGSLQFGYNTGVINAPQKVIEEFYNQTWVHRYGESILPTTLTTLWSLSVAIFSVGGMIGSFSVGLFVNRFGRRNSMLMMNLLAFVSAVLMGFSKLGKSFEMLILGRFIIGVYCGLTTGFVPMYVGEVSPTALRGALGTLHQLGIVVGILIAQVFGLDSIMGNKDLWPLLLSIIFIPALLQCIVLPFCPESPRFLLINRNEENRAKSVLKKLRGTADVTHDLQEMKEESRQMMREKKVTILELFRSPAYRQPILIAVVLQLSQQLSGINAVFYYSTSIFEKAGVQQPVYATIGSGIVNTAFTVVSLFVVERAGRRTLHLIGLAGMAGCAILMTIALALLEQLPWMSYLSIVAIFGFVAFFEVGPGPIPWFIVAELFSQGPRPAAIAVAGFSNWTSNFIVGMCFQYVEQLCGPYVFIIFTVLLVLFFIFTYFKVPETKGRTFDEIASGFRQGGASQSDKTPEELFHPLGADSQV

| SMILES | inhibition [1] | inhibition [2] | inhibition [3] |
| --- | --- | --- | --- |
| CN(C)S(=O)(=O)c1cc(-c2ccc3nccc(-c4cccc(S(N)(=O)=O)c4)c3c2)cnc1N | 8.3% | 7.26% | 7.13% |
| Fc1ccc(Nc2nnc(CNC3CCN(Cc4ccc(Cl)c(Cl)c4)CC3)[nH]2)cc1 | 2.85% | 0.21% | -0.83% |
| c1ccc(Oc2ccc(Nc3ccnc4cc(-c5csc(CNCCN6CCOCC6)n5)ccc34)cc2)cc1 | -1.32% | 1.23% | -0.68% |
| COc1ccccc1N1CCN(c2cccc(F)c2C#N)CC1 | 8.24% | 6.93% | 6.12% |
| CNC(=O)NC1CCN(Cc2c(-c3cccs3)nc3ccccc3c2C(=O)N[C@@H](C)C2CCCCC2)CC1 | -1.53% | 0.94% | -1.52% |
| Cc1cccc2nc(-c3cccc(-c4cccc(CNCc5ccccc5)c4)c3)[nH]c12 | 1.86% | 0.34% | 0.66% |
| CC(C)(C)C(=O)Nc1ccc(N2CCN(C(c3ccccc3)c3ccccc3)CC2)c(Cl)c1 | 8.85% | 7.04% | 4.93% |
| Cc1cc(NC(=O)Nc2ccc(Oc3ccccc3)cc2)c2ccccc2n1 | 0.26% | 1.44% | -0.34% |
| CCOc1cc(C(=O)N[C@@H](Cc2ccccc2)[C@H](O)CNCc2cccc(OC)c2)cc(N2CCCCS2(=O)=O)c1 | 5.4% | 5.25% | 3.08% |
| CCCc1cc(OC)c(CC2c3cccc(O)c3CCN2C)cc1OC (stereo unspecified) | 0.68% | 0.4% | -0.12% |
| CNCCCn1c(N(C)C)nc2cc(-n3cnc4cc(-c5ccc(Cl)cc5)sc4c3=O)ccc21 | 3.3% | 3.48% | 3.76% |
| O=C(NC12CC3CC(CC(C3)C1)C2)C(=O)c1c[nH]c2ccccc12 | 3.4% | 3.09% | 1.4% |
